The values that follow come from PubChem BioAssay AID2501 (Southern Research Specialized Biocontainment Screening …, 2010).

The campaign covered roughly 2,200 compounds. About 1,200 (55%) were called active. Cut-off not given; nearly all actives show IC50 up to about 92 µM. The set was probably picked from earlier hits. Some of the results follow.

The nature of the assay: counter assay for TAg ATPase ADP read-out – biochemical, ADP-Hunter, fluorescence, counter-screen (AID 2501).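 Further: purified T antigen ATPase.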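 On inhibition: 0% = enzyme with vehicle and 100% = reference inhibitor wells; higher means more inhibition.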 The following applies: series mostly up to 100 µM. On the technique in general: Counterscreens check selectivity or assay interference.
Regarding `Cc1ccc(S(=O)(=O)CCSC(=N)N)cc1`, the IC50 (commonly the point on the concentration scale where inhibition reaches its midpoint) is “inactive”.

In the case of `Oc1ccc(-c2nc(=S)[nH][nH]2)cc1`, the IC50 is 2.49 µM (active).

For the molecule `CCCn1c(SCC(=O)N2CCCC(C)C2)nnc1-c1ccccn1` (stereo not given), the IC50 result is “inactive”.

As for `O=C(CCCN1C(=O)/C(=C\c2ccco2)SC1=S)Nc1ccc(O)cc1C(=O)O`, the IC50 result is “inactive”.

In the case of `CCOc1cc(/C=C2\C(=O)NN(c3ccccc3)C2=O)cc([N+](=O)[O-])c1O`, the IC50 is 6.78 µM (active).

As for `COc1cc(C=O)c(Cl)cc1OCC(N)=O`, the IC50 entry was “inactive”.

Turning to `COc1ccccc1C(C)NS(=O)(=O)c1cccs1` (stereo not given), the IC50 entry is “inactive”.

Regarding `COc1cc(/C=C2\SC(=S)N(NC(=O)c3cccnc3)C2=O)ccc1O`, the IC50 was 6.17 µM (active).

With `Cn1c(CCC(=O)Nc2cc(S(C)(=O)=O)ccc2Cl)nc2cc(S(=O)(=O)N3CCOCC3)ccc21`, the IC50 entry was “inactive”.

`CCN(CC)c1ccc(NC(=O)c2cnn(CC)c2)cc1`: the IC50 was 4.27 µM (active).

Take `COc1cc(/C=C2/C(=O)NN(c3cccc(C)c3)C2=O)ccc1OC(=O)c1ccco1`: the IC50 is 27.4 µM (active).

With `Cc1ccc(S(=O)(=O)Nc2cc(NC(=O)CN3CCOCC3)ccc2Cl)cc1`, the IC50 entry was “inactive”.

As to `CCN1C(=O)CC(N2CCC(Nc3ccc(OC)cc3)CC2)C1=O` (stereo not given), the IC50 was 4.87 µM (active).

On to `CN1C(=O)NC(c2ccc(O)cc2)C2=C1CN(c1ccc(O)cc1)C2=O` (stereo not given), for which the half-inhibitory concentration (IC50) is 4.84 µM (active).

In the case of `Cc1nc(Cl)cc(N/N=C/c2ccc(O)cc2)n1`, the IC50 was 4.8 µM (active).

Consider `C/C(=N/NC(=O)Cc1c(C)[nH][nH]c1=O)c1ccc(O)cc1`, for which the IC50 was 9.47 µM (active).

Regarding `CCOC(=O)Cn1cc(C#N)c(=O)[nH]c1=O`, the IC50 result is “inactive”.

Turning to `O=C1SC(SCc2ccccc2)=N/C1=C\c1ccco1`, the IC50 entry was “inactive”.

Turning to `O=C1CNC(=S)N1CCc1ccc(O)c(O)c1`, the IC50 was 10.7 µM (active).

On to `COCc1cc(CN2CCN(CCc3ccccc3)C(CCO)C2)ccc1OC` (stereo not given), for which the IC50 entry is “inactive”.

Turning to `COC(=O)C1=C(O)/C(=C\c2ccc(CNS(=O)(=O)c3ccccc3)o2)N=C1C`, the IC50 result is “inactive”.

With `N#C/C(=C\c1ccc(O)c(O)c1)C(=O)NCc1ccccc1`, the IC50 was 7.7 µM (active).

For the molecule `CN(C)c1ccc(N2C(=O)CC(Nc3ccc(N4CCOCC4)cc3)C2=O)cc1` (stereo not given), the IC50 was 4 µM (active).

Consider `Cc1ccsc1/C=C1/C(=O)NN(c2ccccc2)C1=O`, for which the half-inhibitory concentration (IC50) was 1.75 µM (active).

Consider `O=C1c2ccccc2S(=O)(=O)c2cc(C(=O)N3CCC(N4CCCC4)CC3)ccc21`, for which the IC50 entry is “inactive”.

In the case of `C/C(CC(=O)Nc1ccc(N(C)C)cc1)=N\NC(=O)c1cnccn1`, the IC50 was 3.36 µM (active).

With `COc1ccc([C@@H]2[C@@H]3C(=O)N(C(C)(C)C)C(=O)[C@@H]3[C@]3(C)C(=O)N(c4ccc(C)cc4)C(=O)N23)cc1`, the IC50 result is “inactive”.

In the case of `Cc1ccc(NC(=O)CSc2nc3ccccc3c(=O)n2CCCC(=O)NCCCN2CCOCC2)cc1C`, the IC50 result is “inactive”.

Consider `C/C(=N/NC(N)=S)c1cc2ccc(O)cc2oc1=O`, for which the half-maximal inhibitory concentration (IC50) was 25.3 µM (active).

Regarding `Cc1cc(C)c(S(=O)(=O)Nc2cc(SCC(=O)O)c(O)c3ccccc23)cc1C`, the IC50 entry was “inactive”.

On to `COc1cccc(-n2c(SCc3cc(=O)oc4cc(O)c(O)cc34)nc3ccccc3c2=O)c1`, for which the IC50 was 49.8 µM (active).

On to `CCn1c(SCC(=O)Nc2ccccc2C)nnc1-c1ccccc1O`, for which the IC50 result was “inactive”.

As for `O=C(O)C1=CC(=C(c2ccc(O)c(C(=O)O)c2)c2ccc(O)c(C(=O)O)c2)C=CC1=O`, the IC50 result was “inactive”.

For the molecule `CCCC(=O)N=c1sc2c(OC)ccc(OC)c2n1C`, the IC50 result is “inactive”.

As to `CC(C)(C)c1ccc(-c2nc(O)c(CC(=O)O)s2)cc1`, the IC50 result was “inactive”.

On to `CCNC(=O)NC(=O)C(C)OC(=O)c1cc(S(=O)(=O)N2CCCCCC2)ccc1OC` (stereo not given), for which the IC50 result is “inactive”.

For `OC[C@H]1O[C@@H](Oc2cc(O)cc(/C=C/c3ccc(O)cc3)c2)[C@H](O)[C@@H](O)[C@@H]1O`, the IC50 is 7.7 µM (active).

`CCOC(CNC(=O)C1CCN(S(=O)(=O)c2ccc3nc4c(c(C(=O)O)c3c2)CCCCC4)CC1)OCC`: the IC50 entry was “inactive”.

Consider `CCCn1c(SC(C)C(=O)O)nc2ccccc21` (stereo not given), for which the IC50 entry was “inactive”.

In the case of `COc1ccc(NCCc2ccccn2)cc1`, the IC50 was 2.41 µM (active).

As to `COc1ccc(N2CCC(CNC(=S)Nc3c(C)cc(C)cc3C)C2)cc1` (stereo not given), the concentration for half-maximal inhibition (IC50) is 12.1 µM (active).

`CSC1=NSC2=NC(=O)/C(=C\c3coc4ccccc4c3=O)C(=N)N12`: the IC50 entry was “inactive”.

As for `Cc1cccc(NC(=S)N2CCCN(c3ncccc3[N+](=O)[O-])CC2)c1`, the IC50 result was “inactive”.

For `COc1ccc(N2CCC(CNC(=S)Nc3ccc(C)cc3C)C2)cc1` (stereo not given), the IC50 was 10.7 µM (active).

Turning to `c1ccc(-c2ccc3c(c2)NCCN3)cc1`, the IC50 was 7.7 µM (active).

On to `CC(Nc1ccc(N2CCOCC2)cc1)C(=O)N1c2ccccc2CC1C` (stereo not given), for which the IC50 was 8.86 µM (active).

For `CC(=O)Oc1ccc(C(=O)OCC(=O)c2c(N)n(C)c(=O)n(C)c2=O)cc1OC(C)=O`, the IC50 was 5.13 µM (active).

On to `CCN(CC)c1ccc(C(=O)n2cnc3ccccc32)cc1`, for which the IC50 result is “inactive”.

Take `Nc1ncnc2oc(-c3ccco3)c(-c3ccco3)c12`: the IC50 result is “inactive”.

Turning to `CCCc1cc(C(N)=O)c(NC(=O)c2ccoc2C)s1`, the IC50 result is “inactive”.

As to `N=C1/C(=C\c2ccc(Br)o2)C(=O)N=C2SC(CC(=O)N3CCCCC3)=NN12`, the IC50 result is “inactive”.

Regarding `CN=C1S/C(=C\c2ccc(O)c(OC)c2)C(=O)N1C`, the IC50 was 4.35 µM (active).

In the case of `O=C(O)c1ccc(Nc2cc(Cl)c3nonc3c2[N+](=O)[O-])cc1`, the IC50 result was “inactive”.

For the molecule `O=C(O)/C=C/C(=O)Nc1ccc(Cl)cc1C(=O)c1ccccc1`, the IC50 entry was “inactive”.

Regarding `CN(C)c1ccc(CNc2ccc3c(c2)ncn3C)cc1`, the IC50 is 13.5 µM (active).

Take `COc1cc(/C=N/Nc2nncn2/N=C/c2ccc(O)c(OC)c2)ccc1O`: the IC50 is 4.48 µM (active).

Turning to `COc1cc(CNc2ccc(N3CCCCC3)cc2)ccc1OCC(=O)NC(C)(C)C`, the IC50 was 4.51 µM (active).

Regarding `CCc1cc2c(Nc3ccc(O)cc3)nc(C)nc2s1`, the half-maximal inhibitory concentration (IC50) was 4.69 µM (active).

On to `Cc1cc(Cl)ccc1OCCn1cncn1`, for which the IC50 entry was “inactive”.

For the molecule `O=C(NCc1ccco1)/C(=C/c1ccc(C(F)(F)F)cc1)c1nc2ccccc2[nH]1`, the IC50 entry was “inactive”.

In the case of `CN(C)c1ccc(NS(=O)(=O)c2cc3c4c(c2)CC(=O)N4CCC3)cc1`, the IC50 is 1.83 µM (active).

Consider `O=S(=O)(Nc1c(O)ccc2ccccc12)c1ccccc1`, for which the IC50 entry was “inactive”.

Take `CN(C)CCN(C(=O)c1ccccc1Cl)c1nc2c(Cl)cccc2s1`: the inhibition (as a rule, the change of the read-out against control, counted positive when it falls) is 11% [at 50 µM] (inactive).

Take `CC[C@H](C)[C@H](NC(=O)c1ccccc1)C(=O)Nc1ccc(S(=O)(=O)Nc2cc(C)nc(C)n2)cc1`: the IC50 entry was “inactive”.

Turning to `CCCOc1ccc(Cc2nn3c(=O)/c(=C/c4ccco4)sc3nc2=O)cc1`, the IC50 entry is “inactive”.

`C=Cc1ccc2c(c1)OCCOCCOCCOCCOCCO2`: the IC50 result was “inactive”.

With `N=C1/C(=C\c2ccc(-c3cccc(C(=O)O)c3)o2)C(=O)N=C2SC=C(c3ccccc3)N12`, the IC50 result was “inactive”.

In the case of `COc1cc(/C=C2/C(=O)c3cccc([N+](=O)[O-])c3C2=O)c(Br)cc1O`, the concentration for half-maximal inhibition (IC50) was 23.4 µM (active).

For `CN1CCc2cccc3c2[C@@H]1Cc1ccc(O)c(O)c1-3`, the IC50 result was “inactive”.

In the case of `CC[N+]1(CC(O)COC2CC(C)CC(C)(C)C2)CCOCC1` (stereo not given), the IC50 entry is “inactive”.

With `CC(=O)Nc1ccccc1O`, the IC50 was 2.63 µM (active).

On to `CC(C)c1ccc(C2CC(=O)N3CN(C)CSC3=C2C#N)cc1` (stereo not given), for which the IC50 result is “inactive”.

With `Cc1ccc(S(=O)(=O)/N=C(/Sc2ccccc2C(=O)O)c2ccccc2)cc1`, the IC50 entry is “inactive”.

As for `O=C(/C=C/c1ccc(Br)o1)NCc1ccccc1`, the IC50 entry is “inactive”.

Regarding `O=C(Nn1cnnc1)C1Cc2ccccc2CN1S(=O)(=O)c1ccc(F)cc1` (stereo not given), the IC50 entry was “inactive”.

In the case of `Cc1nc2ncccn2c1-c1csc(Nc2ccc(N(C)C)cc2)n1`, the IC50 was 7.2 µM (active).

For the molecule `CCN(CC)c1ccc(NC(=O)CSc2nnc(N)s2)cc1C`, the IC50 is 8.65 µM (active).

For the molecule `CCOC(=O)NC(=O)C(=CNc1cccc(C)c1)C(=O)NC(=O)OCC`, the IC50 entry is “inactive”.

Consider `Cn1ccnc1SCC(=O)Nc1cccc(C(F)(F)F)c1`, for which the IC50 result was “inactive”.

With `COc1cc(/C=N/N(C)C)cc(Br)c1O`, the IC50 is 3.75 µM (active).

For `Cc1cc(=O)[nH]c2ccc(S(=O)(=O)Nc3ccc(O)cc3)cc12`, the IC50 is 7.34 µM (active).

As for `CCC(=O)NC(C)C(c1cccs1)N1CCN(c2ccccc2)CC1` (stereo not given), the IC50 entry was “inactive”.

As to `O=C(Nc1ccc2c(c1)C(=O)OC2)c1ccc(C(F)(F)F)cc1`, the IC50 entry is “inactive”.

Consider `COc1ccccc1-n1c(-c2cc(-c3ccco3)[nH]n2)n[nH]c1=S`, for which the IC50 entry was “inactive”.

As for `Cc1sc2nc(CSc3ccc([N+](=O)[O-])cc3)[nH]c(=O)c2c1C`, the IC50 result is “inactive”.

For `c1cncc(CNc2ccc3c(c2)OCO3)c1`, the half-maximal inhibitory concentration (IC50) is 7.3 µM (active).

Regarding `CN(C)c1ccc(C(=O)c2ccc(N(C)C)c(N)c2)cc1N`, the IC50 was 4.76 µM (active).

For the molecule `CCOC(=O)C1=C(C)NC(=S)NC1c1ccc(OC(=O)c2ccco2)cc1` (stereo not given), the IC50 result is “inactive”.

For `NS(=O)(=O)c1cc(C(=O)NC2CCSc3ccccc32)ccc1Cl` (stereo not given), the IC50 result was “inactive”.

On to `Cc1cc2nc3ccc(N(C)C)cc3nc2cc1N`, for which the IC50 is 90.6 µM (active).

For the molecule `Nc1ccc(-c2nc3c(Cl)c(N)ccc3[nH]2)cc1`, the IC50 is 3.24 µM (active).

As to `Cc1ccc(C2=NOC(=O)/C2=C\c2ccccc2)cc1`, the IC50 result is “inactive”.

Turning to `O=C(CC1SC(=O)NC1=O)Oc1ccc(/C=N/NC(=O)c2ccccc2O)cc1` (stereo not given), the IC50 was 50.6 µM (active).

As for `NC(=O)c1sc2nnc(-c3ccccc3)c(-c3ccccc3)c2c1N`, the IC50 result was “inactive”.

`C[C@H](CCC(=O)O)[C@H]1CC[C@H]2[C@@H]3CC[C@@H]4C[C@H](O)CC[C@]4(C)[C@H]3CC[C@]12C`: the IC50 result was “inactive”.

Regarding `Cc1c(N=C2NC(=O)/C(=C/c3ccc(O)cc3)S2)c(=O)n(-c2ccccc2)n1C`, the IC50 was 10 µM (active).

Consider `O=C1ON=C(c2ccccc2)/C1=C/c1ccc(O)c(O)c1`, for which the IC50 was 7.26 µM (active).

Consider `O=c1[nH]ncc(N/N=C\c2ccc(O)cc2O)c1Cl`, for which the IC50 is 6.23 µM (active).

Turning to `O=c1[nH]c(=S)[nH]c2[nH]c(=S)[nH]c12`, the IC50 is 52.7 µM (active).

For the molecule `CC1CCCN(Cc2nc(Cc3ccccc3Cl)no2)C1` (stereo not given), the IC50 result is “inactive”.

With `Cn1cccc1/C=N/NC(=O)c1cccc(OC(F)(F)C(F)F)c1`, the IC50 result was “inactive”.

Turning to `Nc1cc(C(=O)O)c(N)c2c1C(=O)c1ccccc1C2=O`, the IC50 was 14.7 µM (active).

On to `O=C(O)CN1C(=O)/C(=C/c2ccc(N3CCCCC3)o2)SC1=S`, for which the IC50 is 38.4 µM (active).

In the case of `COc1cc(/C=N/NC(=O)CC2C(=O)NN=C2C)ccc1O` (stereo not given), the IC50 was 5.63 µM (active).

In the case of `O=C1CC(c2ccc(O)c(O)c2)Oc2cc(O)cc(O)c21` (stereo not given), the IC50 was 4.23 µM (active).
